The structures appear in SMILES notation.

System in one assay: not listed separately
The experiment in a line: probe aNOTCH2 binding on compound microarray – biochemical, small-molecule microarray, 635/667 nm fluorescence, primary screen (AID 1121).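 Also: score merges feature fluorescence read at 667 nm with its signal to noise.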 Particulars: higher = more signal.
As to `CCOC(=O)C[C@H]1[C@H](OC(=O)c2ccccc2-c2ccccc2)[C@@H](NC(=O)c2ccc(-c3ccccc3)cc2)c2cc(OCCCO)ccc2N1C(=O)c1ccc2ccccc2n1`, the composite z-score is -0.0441.

The compound `CCCC[C@@H](O)C1=C(COc2ccccc2)C[C@H]2C(=O)N(C)C(=O)[C@H]2[C@H]1CO` registered a composite z-score of -0.173. Compound `COCCOC(=O)N1C(=O)[C@@]2(c3cc(C#Cc4ccc(OC)cc4)ccc31)[C@H](C(=O)Nc1nc3ccccc3s1)[C@H]1C(=O)O[C@H](c3ccccc3)[C@H](c3ccccc3)N1[C@@H]2c1ccc(O)cc1` registered a composite z-score of -0.118.

As to `COC1OC[C@]2(C)[C@H]3C4=C(CN2C(=O)OC(C)(C)C)[C@H](C)C(CO)C(CO)C4CC[C@@H]13` (stereo not given in full), the composite z-score came out at 0.35.

For `COCCCNC(=O)[C@]1(CCS(=O)(=O)c2ccccc2)N=C(c2ccc(OCCCO)cc2)O[C@@H]1c1ccccc1N=[N+]=[N-]`, the composite z-score was -0.143.

`CCCNC(=O)[C@@]1(c2ccc([N+](=O)[O-])cc2)CC(=O)N(C2CCCCC2)[C@@H]1c1ccc(CO)cc1`: the composite z-score was -0.0406. Same read-out and setting: next, `[N-]=[N+]=NCc1ccccc1C[C@@]1(C(=O)N2CCOCC2)N=C(c2ccc(OCCCO)cc2)O[C@@H]1c1ccccc1`: 0.0012; `NC(N)=NCCCn1cc(CNC(=O)[C@@H](N)Cc2ccccc2)nn1`: -0.0279. As for `COC(=O)[C@@]1(Cc2ccc(OC)cc2)[C@H]2c3cc(C(=O)N(C)C)n(CCO)c3C[C@H]2CN1C(=O)c1ccccc1`, the composite z-score is 0.257. Still for that read-out and setting: next, `COCCCNC(=O)[C@@]1(Cc2ccccc2CN=[N+]=[N-])N=C(c2ccc(OCCCO)cc2)O[C@H]1c1ccccc1`: -0.0006; `C=C[C@@H](OC)[C@H](OC(=O)Nc1ccc(SC)cc1)c1ccc(O)c(F)c1`: -0.0891. Compound `CCCCCCCCCCC(O)C1C=CC2C(=O)N(C)C(=O)C2N1Nc1ccc([N+](=O)[O-])cc1[N+](=O)[O-]` (stereo not given) registered a composite z-score of 0.0807.

`O=C(NCc1ccccc1)[C@@H]1c2ccccc2C(=O)N(Cc2ccccc2C(F)(F)F)[C@H]1c1ccc(CO)cc1`: the composite z-score was -0.13. Regarding `COCCOC(=O)N1C(=O)[C@@]2(c3cc(C#CCCO)ccc31)[C@H](C(=O)Nc1nc3ccccc3s1)[C@H]1C(=O)O[C@H](c3ccccc3)[C@H](c3ccccc3)N1[C@@H]2c1ccccc1OCCO`, the composite z-score is 0.297. The compound `COCCOC(=O)N1C(=O)[C@@]2(c3cc(C#CCC(C(=O)OC)C(=O)OC)ccc31)[C@H](C(=O)N1CCc3cc(OC)c(OC)cc3C1)[C@H]1C(=O)O[C@H](c3ccccc3)[C@H](c3ccccc3)N1[C@@H]2c1ccc(OCCO)cc1` displayed a composite z-score of -0.0357.

`COc1ccc(CCNC(=O)[C@@]2(Sc3ccc(C)cc3)CC(=O)N(C3Cc4ccccc4C3)[C@@H]2c2ccc(CO)cc2)cc1` had a composite z-score of 0.0407. Compound `CC1=C([C@H](O)CCc2ccccc2)[C@H](CO)[C@@H]2C(=O)N(C)C(=O)[C@@H]2C1` had a composite z-score of 0.0592.

In turn, `COc1ccccc1CN1C(=O)c2ccccc2[C@@]2(Cc3ccccc3N(CC(F)(F)F)C2=O)[C@@H]1c1ccc(CO)cc1` had a composite z-score of 0.156. On the same count and under the same terms, next, `CC(C)(C)OC(=O)CC[C@]1(C(=O)NCc2ccccc2)N=C(c2ccc(OCCCO)cc2)O[C@H]1c1ccccc1CN=[N+]=[N-]`: -0.127; `O=C(NCC(F)(F)F)[C@@H]1c2ccccc2C(=O)N(Cc2ccc(OC(F)(F)F)cc2)[C@H]1c1ccc(CO)cc1`: -0.14; `COc1ccc([Si](C)(C)[C@H]2[C@H](CCn3cc([C@H](O)c4ccccc4)nn3)O[C@@]3(C(=O)N(Cc4ccc(N5C(=O)c6cccc7cccc5c67)cc4)c4ccccc43)[C@@H]2C)cc1`: -0.14.

`CCCCCCc1nc(C2CC2)cc2c1[Si](C(C)C)(C(C)C)O[C@H]2c1ccccc1` gave a composite z-score of -0.126. On the same count and under the same terms, next, `COc1cc2c(cc1OC)CN(C(=O)[C@@H]1[C@H]3C(=O)O[C@H](c4ccccc4)[C@H](c4ccccc4)N3[C@H](c3ccc(OCCO)cc3)[C@@]13C(=O)Nc1ccccc13)CC2`: -0.114; `CCOC(=O)C[C@H]1[C@H](OC(=O)c2ccc(C(=O)c3ccccc3)cc2)[C@@H](NC(=O)Cc2ccc(OC)cc2)c2cc(OCCCO)ccc2N1C(=O)c1ccccc1`: -0.0877; `Cc1cc(C)c(C(O)C2C=CC3C(=O)NC(=O)C3N2Nc2ccc(Cl)cc2Cl)c(C)c1` (stereo not given): -0.0125.

Another assay deals with Carbonic anhydrase 2 (Homo sapiens) (UniProt P00918). The experiment in a line: compounds binding carbonic anhydrase 2 – biochemical, small-molecule microarray, Alexa647-labelled CAII, profiling panel (AID 1122). The note with it: CAII-A647 binding fluorescence, higher = more signal.
Compound `COC(=O)c1c2oc(c1C(=O)OC)C(=O)N(Cc1ccccc1)Cc1cn(nn1)C[C@H](Cc1ccccc1)NC(=O)N[C@H](CO)CC2` yielded a composite z-score of 0.778. Same read-out and setting: next, `O=C1O[C@H](c2ccccc2)[C@H](c2ccccc2)N2[C@H]1[C@@H](C(=O)Nc1nc3ccccc3s1)[C@]1(C(=O)Nc3ccc(C#CC4(O)CCCCCC4)cc31)[C@H]2c1ccccc1OCCO`: 0.461.

In turn, `O=C1O[C@@H](c2ccccc2)[C@@H](c2ccccc2)N2[C@@H](c3ccccc3OCCO)[C@]3(C(=O)Nc4ccc(C#CCCO)cc43)[C@@H](C(=O)N3CCCCCCC3)[C@H]12` had a composite z-score of 0.972. Regarding `CC(C)N1CC=CC23O[C@@H]4C=CCOC(=O)[C@@H]4[C@H]2C(=O)N(CCCO)[C@@H]3C1=O` (stereo not given in full), the composite z-score worked out at 0.863.

On to `COc1ccc([Si](C)(C)[C@@H]2[C@@H](CC(=O)N(CCO)Cc3ccccc3)O[C@]3(C(=O)N(Cc4cccc(N5CCOC5=O)c4)c4ccccc43)[C@H]2C)cc1`, for which the composite z-score was 0.596. Compound `COC(=O)[C@@]1(Cc2ccc(F)cc2)[C@H]2c3cc(C(=O)N4CCCC4)n(CCN4CNCC4=O)c3C[C@H]2CN1C(=O)c1ccccc1` registered a composite z-score of 0.766. In turn, `C=C[C@@H](COC(C)=O)N(C(=O)OC(C)(C)C)S(=O)(=O)c1ccc(Br)cc1` gave a composite z-score of 0.646. `CN(C)C(=O)[C@]1(CCS(=O)(=O)c2ccccc2)N=C(c2ccc(OCCCO)cc2)O[C@@H]1c1ccccc1N=[N+]=[N-]` gave a composite z-score of 0.689. `O=C1NC(=O)C2C1C=CC(C(O)c1ccco1)N2Nc1ccccn1` (stereo not given) came in with a composite z-score of 0.713. In the case of `C=CC[C@]1(C(=O)NCCN2CCOCC2)N=C(c2ccc(OCCCO)cc2)O[C@H]1c1ccccc1CN=[N+]=[N-]`, the composite z-score is 0.724. For `CCOC(=O)C[C@H]1[C@H](OC(=O)c2ccccc2-c2ccccc2)[C@@H](NC(=O)c2ccc(-c3ccccc3)cc2)c2cc(OCCCO)ccc2N1C(=O)c1ccc2ccccc2n1`, the composite z-score came to 0.131. Regarding `CCCC[C@@H](O)C1=C(COc2ccccc2)C[C@H]2C(=O)N(C)C(=O)[C@H]2[C@H]1CO`, the composite z-score was -0.482.

`COCCOC(=O)N1C(=O)[C@@]2(c3cc(C#Cc4ccc(OC)cc4)ccc31)[C@H](C(=O)Nc1nc3ccccc3s1)[C@H]1C(=O)O[C@H](c3ccccc3)[C@H](c3ccccc3)N1[C@@H]2c1ccc(O)cc1` displayed a composite z-score of -0.111.

For the compound `COC1OC[C@]2(C)[C@H]3C4=C(CN2C(=O)OC(C)(C)C)[C@H](C)C(CO)C(CO)C4CC[C@@H]13` (stereo not given in full), the composite z-score came to 0.805. On the same count and under the same terms, next, `COCCCNC(=O)[C@]1(CCS(=O)(=O)c2ccccc2)N=C(c2ccc(OCCCO)cc2)O[C@@H]1c1ccccc1N=[N+]=[N-]`: 0.569; `CCCNC(=O)[C@@]1(c2ccc([N+](=O)[O-])cc2)CC(=O)N(C2CCCCC2)[C@@H]1c1ccc(CO)cc1`: 0.66. Same read-out and setting: next, `[N-]=[N+]=NCc1ccccc1C[C@@]1(C(=O)N2CCOCC2)N=C(c2ccc(OCCCO)cc2)O[C@@H]1c1ccccc1`: 0.617; `NC(N)=NCCCn1cc(CNC(=O)[C@@H](N)Cc2ccccc2)nn1`: 0.948; `COC(=O)[C@@]1(Cc2ccc(OC)cc2)[C@H]2c3cc(C(=O)N(C)C)n(CCO)c3C[C@H]2CN1C(=O)c1ccccc1`: 0.935. Consider `COCCCNC(=O)[C@@]1(Cc2ccccc2CN=[N+]=[N-])N=C(c2ccc(OCCCO)cc2)O[C@H]1c1ccccc1`, for which the composite z-score came out at 0.254.

Consider `C=C[C@@H](OC)[C@H](OC(=O)Nc1ccc(SC)cc1)c1ccc(O)c(F)c1`, for which the composite z-score was 0.699.

With `CCCCCCCCCCC(O)C1C=CC2C(=O)N(C)C(=O)C2N1Nc1ccc([N+](=O)[O-])cc1[N+](=O)[O-]` (stereo not given), the composite z-score came out at 0.589.

In turn, `O=C(NCc1ccccc1)[C@@H]1c2ccccc2C(=O)N(Cc2ccccc2C(F)(F)F)[C@H]1c1ccc(CO)cc1` gave a composite z-score of 0.759. Take `COCCOC(=O)N1C(=O)[C@@]2(c3cc(C#CCCO)ccc31)[C@H](C(=O)Nc1nc3ccccc3s1)[C@H]1C(=O)O[C@H](c3ccccc3)[C@H](c3ccccc3)N1[C@@H]2c1ccccc1OCCO`: the composite z-score stood at 0.542.

`COCCOC(=O)N1C(=O)[C@@]2(c3cc(C#CCC(C(=O)OC)C(=O)OC)ccc31)[C@H](C(=O)N1CCc3cc(OC)c(OC)cc3C1)[C@H]1C(=O)O[C@H](c3ccccc3)[C@H](c3ccccc3)N1[C@@H]2c1ccc(OCCO)cc1` gave a composite z-score of 0.357. Compound `COc1ccc(CCNC(=O)[C@@]2(Sc3ccc(C)cc3)CC(=O)N(C3Cc4ccccc4C3)[C@@H]2c2ccc(CO)cc2)cc1` returned a composite z-score of 0.274. The compound `CC1=C([C@H](O)CCc2ccccc2)[C@H](CO)[C@@H]2C(=O)N(C)C(=O)[C@@H]2C1` displayed a composite z-score of 0.125. With `COc1ccccc1CN1C(=O)c2ccccc2[C@@]2(Cc3ccccc3N(CC(F)(F)F)C2=O)[C@@H]1c1ccc(CO)cc1`, the composite z-score worked out at 0.757. The same measure, in the same setting: next, `CC(C)(C)OC(=O)CC[C@]1(C(=O)NCc2ccccc2)N=C(c2ccc(OCCCO)cc2)O[C@H]1c1ccccc1CN=[N+]=[N-]`: 0.68; `O=C(NCC(F)(F)F)[C@@H]1c2ccccc2C(=O)N(Cc2ccc(OC(F)(F)F)cc2)[C@H]1c1ccc(CO)cc1`: 0.65; `COc1ccc([Si](C)(C)[C@H]2[C@H](CCn3cc([C@H](O)c4ccccc4)nn3)O[C@@]3(C(=O)N(Cc4ccc(N5C(=O)c6cccc7cccc5c67)cc4)c4ccccc43)[C@@H]2C)cc1`: 0.193. In turn, `CCCCCCc1nc(C2CC2)cc2c1[Si](C(C)C)(C(C)C)O[C@H]2c1ccccc1` gave a composite z-score of -0.324.

Regarding `COc1cc2c(cc1OC)CN(C(=O)[C@@H]1[C@H]3C(=O)O[C@H](c4ccccc4)[C@H](c4ccccc4)N3[C@H](c3ccc(OCCO)cc3)[C@@]13C(=O)Nc1ccccc13)CC2`, the composite z-score is 0.634. In the case of `CCOC(=O)C[C@H]1[C@H](OC(=O)c2ccc(C(=O)c3ccccc3)cc2)[C@@H](NC(=O)Cc2ccc(OC)cc2)c2cc(OCCCO)ccc2N1C(=O)c1ccccc1`, the composite z-score amounted to 0.188. The compound `Cc1cc(C)c(C(O)C2C=CC3C(=O)NC(=O)C3N2Nc2ccc(Cl)cc2Cl)c(C)c1` (stereo not given) returned a composite z-score of 0.575.
